Compound activity: PubChem BioAssay, National Center for Advancing Translational Sciences (NCATS)
The list is not random: actives were taken first. Their share in the collection is about 7.9%.
HCMV antiviral – human cytomegalovirus inhibition; HFF cells, HCMV-luciferase reporter, 72 h; hits give low values; activity change, negative = inhibition, % at 57.5 µM; hit rate 4.5% among 410,000; in the data active means activity change below about -60%; inconclusive means no clear call, values can overlap the other calls; inactive means above about -39%
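Cell-based, HFFs, 1000 cells/well, 16 h 37C; cpds in DMSO + HCMV-luc, MOI 1 PFU/cell; 72 h 37C; OneGlo luminescence after 5 min RT; norm. to buffer vs Salinomycin 10uM.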
MARV entry inh – Marburg virus entry inhibition. Marburg virus pseudotyped entry inhibition, cell reporter. hit rate 1.8% among 300,000. AID 540276. Potency, µM (series often up to 37.8 µM), most hits filed as inhibitors; calls by dose curve; tested in HEK293 cells
Lassa entry inh – inhibitors of Lassa virus binding or cell entry; AID 540256; hit rate 1.2% among 300,000; Potency, µM (doses to about 37.9 µM), hits mostly inhibitors; Lassa virus pseudotype entry inhibition, cell reporter; calls by dose curve; tested in HEK293 cells; further: nearly all actives have a fitted effect of over 50% in size
FMDV inh – foot and mouth disease virus antiviral activity; FMDV antiviral cell-based qHTS; Potency, µM (titrated, usually from 57.9 µM), actives largely listed as inhibitors; hit rate 1.2% among 410,000; calls by dose curve; tested in HEK293T cells; further: read-out not given here; nearly all actives have a fitted effect of over 45% in size
HCV inh – blocks hepatitis C virus; Huh7.5.1 HCVcc-Cre infection, luciferase reporter, 44 h; Potency, µM (highest dose often 41.8 µM), actives largely listed as inhibitors; hit rate 3.4% among 340,000; AID 651820; active means well fitted inhibition curve with a large enough effect; inconclusive means small, poorly fitted or top-dose-only effect, or another doubt; inactive means no such curve, though single readings can be large or run the other way
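Antiviral activity was scored by luciferase reporter output from cells infected with HCVcc-Cre (~0.5 moi) in presence of compound, 44 h infection period, cells seeded 1,000/well 4 h prior.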
Of the large screens only hits and unclear results are named; the others gave an inactive call.

NCCc1nc(-c2ccccc2)cs1	MARV entry inh inconclusive
Cc1nn(C(=O)c2ccccc2)c(C)c1S(=O)(=O)N1CCCCCC1	none (no result: MARV entry inh, HCV inh)
Cc1ccccc1CN1CCCC(C(=O)Nc2ccc(-c3ccn[nH]3)cc2)C1 (stereo not given)	HCMV antiviral -63, MARV entry inh inconclusive, HCV inh inconclusive
O=C(Nc1nc(-c2ccccc2)cs1)C1COc2ccccc2O1 (stereo not given)	none
O=S(=O)(c1ccccc1)c1nnn2c1nc(NC1CCCCCC1)c1sccc12	none (no result: MARV entry inh, HCV inh)
Cc1cc(Cl)ccc1NC(=O)CSc1nc2c(c(=O)[nH]1)CCC2	none (no result: HCV inh)
COc1ccc(S(=O)(=O)N2CCC(c3nnnn3-c3ccccc3)CC2)cc1OC	Lassa entry inh inconclusive, FMDV inh 25.1µM (no result: HCV inh)
CC[n+]1c(-c2ccccc2)c2cc(N)ccc2c2ccc(N)cc21	HCMV antiviral -100, MARV entry inh inconclusive, Lassa entry inh inconclusive, FMDV inh 40µM, HCV inh inconclusive
COC(=O)[C@](O)(c1ccc(NC(=O)c2ccco2)c(OC)c1)C(F)(F)F	none (no result: HCMV antiviral, Lassa entry inh, FMDV inh, HCV inh)
C=C1C(=O)O[C@@H]2[C@H]3O[C@]3(C)CCC=C(C)CC[C@@H]12	MARV entry inh 22.4µM, Lassa entry inh 9.2µM (no result: HCMV antiviral, HCV inh)
CSc1nsc(SCC(=O)Nc2ccccc2C(=O)O)n1	MARV entry inh 18.3µM
CNCCc1cnc(CCC(c2ccccc2)c2ccccc2)[nH]1	MARV entry inh 5.8µM, Lassa entry inh inconclusive (no result: HCMV antiviral, FMDV inh, HCV inh)
COc1ccc([C@@H]2C(C(=O)N3CCCC3)CC(=O)N2C(=O)CCc2ccccc2)cc1 (stereo not given in full)	none (no result: MARV entry inh, Lassa entry inh, FMDV inh, HCV inh)
Cc1nc(C)n(CC(=O)N2CCOc3ccc(CN4CCN(C)C[C@@H]4c4ccccc4)cc3C2)n1	none (no result: HCMV antiviral, MARV entry inh, Lassa entry inh, HCV inh)
Cc1c(C(=O)Nc2ccc(S(=O)(=O)N(C)C3CCN(C)CC3)cc2)oc2ccccc12	HCMV antiviral inconclusive, Lassa entry inh inconclusive, HCV inh 6.3µM
COc1cc2c(cc1NC(=O)c1cccc([N+](=O)[O-])c1)oc1ccccc12	HCMV antiviral inconclusive, MARV entry inh inconclusive, Lassa entry inh inconclusive, FMDV inh 13µM, HCV inh inconclusive
COc1cc(NC(=O)c2cnc(NCc3ccccc3)nc2C)cc(OC)c1OC	MARV entry inh inconclusive, HCV inh 3.55µM
COc1ccc(C)cc1S(=O)(=O)Nc1cccc(-c2ccc(N3CCCCCC3)nn2)c1	HCV inh 10µM (no result: MARV entry inh, Lassa entry inh)
CCN(CC)S(=O)(=O)c1cc(C(=O)Nc2ccncc2)ccc1Cl	HCMV antiviral -87, MARV entry inh inconclusive, HCV inh inconclusive (no result: FMDV inh)
Fc1ccccc1Sc1ccccc1CNC1=NCCN1	HCMV antiviral -61, Lassa entry inh inconclusive, HCV inh inconclusive
CCN(CC)S(=O)(=O)c1ccc(N2CCOCC2)c(NC(=O)COc2ccccc2C)c1	HCMV antiviral inconclusive, HCV inh inconclusive (no result: MARV entry inh, Lassa entry inh)
CCc1cccc(NC(=O)c2ccc(NC(=O)N3CCSc4ncccc43)cc2)c1	FMDV inh 28µM (no result: MARV entry inh, HCV inh)
COc1ccc(/C=C2\CN(Cc3ccccc3)C/C(=C\c3ccc(OC)cc3OC)C2=O)c(OC)c1	MARV entry inh inconclusive, Lassa entry inh inconclusive, HCV inh inconclusive
COc1cc(NC(=O)CSCC(=O)Nc2cc(OC)cc(OC)c2)cc(OC)c1	none (no result: HCMV antiviral, MARV entry inh, Lassa entry inh)
CC(=O)Nc1ccc(NC(=O)CSc2nc3c([nH]c4ccccc43)c(=O)n2-c2ccccc2F)cc1	MARV entry inh inconclusive, HCV inh inconclusive
O=C(NCCCN1CCOCC1)c1ccc(CSc2ccc(Cl)cc2)cc1	HCMV antiviral -70, MARV entry inh inconclusive, HCV inh inconclusive
N#CC1=C(N)C(C#N)(C#N)[C@H](c2c(F)cccc2F)[C@H]2CC3(CC=C12)OCCO3	HCMV antiviral -107, MARV entry inh inconclusive, FMDV inh inconclusive
Cc1cnc(NC(=O)c2ccc(OCC3CCCO3)cc2)s1 (stereo not given)	MARV entry inh inconclusive, Lassa entry inh 1.8µM
CCOc1ccc2nc(N3CCC(C(=O)N4CCN(c5ccccn5)CC4)CC3)sc2c1	FMDV inh 14µM, HCV inh 6.3µM (no result: HCMV antiviral, Lassa entry inh)
O=C(c1ccc(Br)cc1)c1cc([N+](=O)[O-])ccc1N1CCCCC1	HCMV antiviral -91, MARV entry inh 0.73µM, Lassa entry inh inconclusive, HCV inh inconclusive
CC1=C(C(=O)Nc2ccccc2)C(c2ccco2)NC(=O)N1 (stereo not given)	HCMV antiviral -97.4
Cc1c(NC(=O)c2ccc(OC(C)C)cc2)cccc1-c1nc2ncccc2o1	none (no result: MARV entry inh, HCV inh)
CCC(=O)n1nc(NCc2ccccc2OC)nc1NCc1ccccc1OC	MARV entry inh inconclusive, Lassa entry inh inconclusive, FMDV inh inconclusive, HCV inh 11µM
CCOc1ccccc1C(=O)NCC(=O)OCc1csc(CC(=O)Nc2ccc(C)cc2)n1	none
Cc1cc(C)c(C(=O)CC(=O)c2cccnc2)c(C)c1	none
CCOC(=O)N1CCN(C(=O)C[C@@H]2C[C@@]3(C(=O)OCC)CCCC=C3N(Cc3ccc(Cl)cc3Cl)C2=O)CC1	none (no result: MARV entry inh, Lassa entry inh, HCV inh)
Cc1ccc(C)c(N2CCN(C(=O)C3CCN(S(=O)(=O)c4ccc5[nH]c(=O)oc5c4)CC3)CC2)c1	none (no result: MARV entry inh, HCV inh)
N#Cc1cc2c(nc1SCC(=O)Nc1ccc(Cl)c(C(F)(F)F)c1)C1CCN2CC1	HCMV antiviral -68, MARV entry inh inconclusive (no result: HCV inh)
